From PubChem BioAssay (NCI) come the findings set out here.

About 83,000 compounds went through this panel and 20% of them were active in at least one assay; those are over-represented in the sample as a whole.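 Single-concentration screen, 48 h exposure, 96-well plates. Endpoint: percent growth. Below 10 = active.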 Values without a mark were called inactive. Calls of active or inactive are those of the source.

Among the test systems are HCT-15 colon; HT29 colon; SNB-75 CNS; SNB-19 CNS; U251 CNS; PC-3 prostate; SK-MEL-5 melanoma; UACC-62 melanoma; LOX IMVI melanoma; SK-MEL-28 melanoma; SK-MEL-2 melanoma; EKVX NSCLC; SN12C renal; UO-31 renal; TK-10 renal; ACHN renal; CAKI-1 renal; A498 renal; CCRF-CEM leukemia; MOLT-4 leukemia.
Common to all, as to assay: NCI-60 one-dose screen, 48 h (100 = growth as untreated, 0 = no growth, -100 = all killed)
Holding throughout (conditions): 10 µM unless noted

With `COc1ccc(C2CC(c3ccc4c(c3)OCO4)=Nc3c(N)ncnc3N2)cc1` (centres undefined), the growth with HCT-15 colon was 94.3%; in the test on HT29 colon it was 106%; in the test with SNB-75 CNS, 86.6%; in the test with SNB-19 CNS it was 88.8%; with U251 CNS it was 101%; in the test with PC-3 prostate it was 98.6%. Besides, the growth with SK-MEL-5 melanoma is 87.8%; with UACC-62 melanoma, 90.3%; with LOX IMVI melanoma, 101%; in the test with SK-MEL-28 melanoma, 112%; with SK-MEL-2 melanoma it was 72.6%; with EKVX NSCLC, 119%. The growth in the test with SN12C renal is 111%; in the test on UO-31 renal it was 89.4%; with TK-10 renal, 118%; in the test with ACHN renal, 101%; with CAKI-1 renal it was 120%; in the test on A498 renal, 94.4%. The growth in the test with CCRF-CEM leukemia was 3.41% (active).

`Nc1n[nH]c2ccc([C@@H]3Nc4cc5[nH]ncc5cc4[C@H]4C5CCC(C5)[C@@H]34)cc12` (some centres undefined): the growth is 13.7% in the test with HCT-15 colon; 6.61% (active) in the test with HT29 colon; -9.87% (active) in the test with SNB-75 CNS; 20.4% in the test on SNB-19 CNS; 19% with U251 CNS; 25.1% in the test with PC-3 prostate. For the same molecule, the growth with SK-MEL-5 melanoma was 9.55% (active); in the test with UACC-62 melanoma, 33.8%; in the test on LOX IMVI melanoma it was 25.4%; in the test on SK-MEL-28 melanoma, 60.1%; in the test on SK-MEL-2 melanoma it was 65.2%; in the test on EKVX NSCLC, 35.2%. Also, the growth in the test with SN12C renal was 36.4%; in the test with UO-31 renal it was 40.2%; in the test with TK-10 renal it was 62.4%; in the test on ACHN renal it was 32.1%; with CAKI-1 renal it was 34.5%; in the test on A498 renal, -15.7% (active). Moreover, the growth with CCRF-CEM leukemia is 11.2%.

For `CC(C)(CO)N(CCO)CCO`, the growth with HCT-15 colon is 99.7%; in the test on HT29 colon, 98.6%; with SNB-75 CNS, 102%; in the test on SNB-19 CNS, 103%; in the test on U251 CNS, 91.4%; in the test on PC-3 prostate, 91.4%. In addition, the growth with SK-MEL-5 melanoma was 97.1%; with UACC-62 melanoma, 101%; in the test on LOX IMVI melanoma, 100%; with SK-MEL-28 melanoma it was 103%; in the test on SK-MEL-2 melanoma it was 100%; in the test with EKVX NSCLC it was 116%. For the same molecule, the growth was 99.1% in the test on SN12C renal; 87.4% in the test with UO-31 renal; 95.5% with TK-10 renal; 97.1% in the test on ACHN renal; 100% with CAKI-1 renal; 111% with A498 renal. In addition, the growth in the test on CCRF-CEM leukemia was 92.8%.

With `CC(C)c1ccc(-n2c(=S)[nH]c3sc4c(c3c2=O)CCC(=O)C4)cc1`, the growth is 45.9% in the test on HCT-15 colon; 109% in the test on HT29 colon; 41.6% in the test with SNB-75 CNS; 26.4% in the test on SNB-19 CNS; 11.8% in the test on U251 CNS; 7.63% (active) in the test on PC-3 prostate. Also, the growth is 27.9% in the test on SK-MEL-5 melanoma; 24.5% in the test on UACC-62 melanoma; 43.3% in the test on LOX IMVI melanoma; 75.7% in the test on SK-MEL-28 melanoma; 91.4% in the test on SK-MEL-2 melanoma; 47% in the test with EKVX NSCLC. Besides, the growth with SN12C renal was 50.8%; in the test on UO-31 renal, 46.9%; with TK-10 renal it was 106%; in the test on ACHN renal, 82%; with CAKI-1 renal, 74.2%; in the test on A498 renal, 112%. Besides, the growth in the test with CCRF-CEM leukemia is 18.2%.

In the case of `CN(C)c1ccc(/C=C/C(=O)c2ccccc2)cc1`, the growth in the test on HCT-15 colon is 62.1%; in the test on HT29 colon, 62.5%; with SNB-75 CNS it was 100%; in the test with SNB-19 CNS it was 90.4%; with U251 CNS, 69.3%; in the test on PC-3 prostate it was 71.6%. The growth was 89.3% in the test with SK-MEL-5 melanoma; 93.1% in the test on UACC-62 melanoma; 78.3% with LOX IMVI melanoma; 96.8% with SK-MEL-28 melanoma; 93.5% with SK-MEL-2 melanoma; 97.9% in the test with EKVX NSCLC. For the same molecule, the growth with SN12C renal was 84.8%; in the test with UO-31 renal, 67.5%; in the test with TK-10 renal it was 74.5%; with ACHN renal, 109%; in the test on CAKI-1 renal, 97.1%; in the test on A498 renal, 74%. Besides, the growth is 66.1% in the test on CCRF-CEM leukemia and 76.3% in the test with MOLT-4 leukemia.

Take `Cc1c2ccccc2nc2c1ccc1cccnc12`: the growth in the test on HCT-15 colon is 81.4%; with HT29 colon, 70.9%; in the test on SNB-75 CNS, 71.1%; in the test on SNB-19 CNS, 88.8%; with U251 CNS, 84.7%; in the test on PC-3 prostate it was 65.1%. The growth with SK-MEL-5 melanoma is 53%; with UACC-62 melanoma, 94.6%; in the test on LOX IMVI melanoma it was 105%; in the test with SK-MEL-28 melanoma it was 113%; with SK-MEL-2 melanoma, 95.5%; with EKVX NSCLC, 62.7%. The growth with SN12C renal was 88.7%; in the test on UO-31 renal, 83.9%; in the test with TK-10 renal it was 96.1%; in the test with ACHN renal, 97.3%; in the test on CAKI-1 renal, 77%; in the test on A498 renal, 80.2%. For the same molecule, the growth is 77.8% in the test with CCRF-CEM leukemia and 68.3% with MOLT-4 leukemia.

As to `O=C(N/N=C/c1ccc(O)cc1O)c1ccc(Nc2ccnc(C(F)(F)F)c2)cc1`, the growth in the test with HCT-15 colon is 39.7%; in the test with HT29 colon, 58.6%; in the test on SNB-75 CNS it was 62.2%; with SNB-19 CNS, 32%; with U251 CNS it was 24.6%; in the test with PC-3 prostate, 50.2%. Further, the growth in the test with SK-MEL-5 melanoma is 20.7%; in the test with UACC-62 melanoma, 11.7%; in the test on LOX IMVI melanoma it was 12.9%; in the test with SK-MEL-28 melanoma, 60.7%; in the test on SK-MEL-2 melanoma it was 73.3%; with EKVX NSCLC it was 41.4%. Also, the growth is 38.5% with SN12C renal; 46.1% in the test with UO-31 renal; 63.3% in the test on TK-10 renal; 37.9% with ACHN renal; 34.9% in the test on CAKI-1 renal; 74.7% with A498 renal. Further, the growth in the test on CCRF-CEM leukemia is 29.1%.

Regarding `CC(=O)N(Cc1ccccc1)c1nc2ccc(O)c(CN(C)C)c2s1`, the growth in the test on HCT-15 colon was 97.8%; in the test with HT29 colon, 109%; in the test with SNB-75 CNS, 79.2%; with SNB-19 CNS, 100%; with U251 CNS, 96.2%; with PC-3 prostate, 90.2%. In addition, the growth is 99% with SK-MEL-5 melanoma; 93.7% in the test on UACC-62 melanoma; 94.1% in the test on LOX IMVI melanoma; 107% in the test with SK-MEL-28 melanoma; 108% in the test with SK-MEL-2 melanoma; 89% in the test with EKVX NSCLC. Also, the growth in the test on SN12C renal is 99.2%; in the test on UO-31 renal, 77%; with TK-10 renal, 99.6%; in the test with ACHN renal it was 96.8%; in the test on CAKI-1 renal it was 82.8%; in the test with A498 renal it was 66%. In addition, the growth with CCRF-CEM leukemia is 106%.
